Results on 30 molecules are retold here after PubChem BioAssay (Tox21).

A short description of assay [1]: qHTS assay to identify small molecule antagonists of the glucocorticoid receptor (GR) signaling pathway - cell viability counter screen (AID 720693). Also: nearly all actives have a fitted effect of over 55% in size.
The nature of assay [2]: qHTS assay for identifying genotoxic compounds that show differential cytotoxicity against isogenic chicken DT40 cell lines with known DNA damage response pathways - wild type cell line (AID 743012). Also: nearly all actives have a fitted effect of over 60% in size. An outline of the steps:
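Parental DNA repair-proficient DT40 cells, 300 per well, were pre-incubated ~0.5 h at 37 C/5% CO2, pin-dosed with compounds in DMSO, then incubated 40 h. Viability was read as CellTiter-Glo luminescence after 30 min at room temperature.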
In general terms: Quantitative high-throughput screening tests each substance at several concentrations.

Assay [3] can be described thus: qHTS assay for identifying genotoxic compounds that show differential cytotoxicity against isogenic chicken DT40 cell lines with known DNA damage response pathways - Rev3 mutant cell line (AID 743014). Also: nearly all actives have a fitted effect of over 55% in size. Also: potency is read from the fitted curve at half-maximal effect.
A short description of assay [4]: qHTS assay for identifying genotoxic compounds that show differential cytotoxicity against isogenic chicken DT40 cell lines with known DNA damage response pathways - Rad54/Ku70 mutant cell line (AID 743015). Also: nearly all actives have a fitted effect of over 60% in size.
Assay [5] can be described thus: qHTS assay to identify small molecule antagonists of the androgen receptor (AR) signaling pathway - cell viability counter screen (AID 743033; also: nearly all actives have a fitted effect of over 45% in size).
Assay [6] is described as follows: qHTS assay to identify small molecule antagonists of the androgen receptor (AR) signaling pathway using the MDA cell line - cell viability counter screen (AID 743041; also: nearly all actives have a fitted effect of over 45% in size). The method, boiled down:
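Cells were plated at 3,000 per well and left 5 h. Compounds in DMSO were then pinned in, followed by R1881. After 16 h at 37C, CellTiter-Fluor fluorescence gave viability.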

Assay [7] can be described thus: qHTS assay to identify small molecule antagonists of the thyroid receptor (TR) signaling pathway - cell viability counter screen (AID 743064). Also: nearly all actives have a fitted effect of over 50% in size. An outline of the steps:
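Compounds were tested on GH3.TRE-Luc cells in the presence of T3 at 1 nM final. Following 23.5 h at 37 °C, cell viability was quantified by CellTiter-Fluor.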

Molecules are shown by their SMILES. Records with an inconclusive call do not appear. Unmarked numbers belong to inactive results. Active and inactive are the calls of the source. Calls follow the shape of the dose curve; as a rule, active = well fitted curve in the direction sought with a large enough effect in the repeat runs; inconclusive = weak or mixed curves; inactive = no such curve, though single readings can be large; an effect the other way counts as inactive or inconclusive.
% is scaled to controls: 0 for no effect and ±100 for the full control effect.

Consider `CCC(C)SSC(C)CC` (stereo unspecified), for which the result in assay [1], in assay [5] and in assay [6] was inactive. Further, the Potency entry in assay [2], in assay [3], in assay [4] and in assay [7] was “inactive” throughout.

In the case of `C=COCCCCO`, the result in assay [1], in assay [5] and in assay [6] was inactive. In addition, the Potency entry in assay [2], in assay [3], in assay [4] and in assay [7] was “inactive” each time.

Turning to `O=C(O)/C=C(\CC(=O)O)C(=O)O`, the call in assay [1], in assay [5] and in assay [6] was inactive. In addition, the Potency result in assay [2], in assay [3], in assay [4] and in assay [7] was “inactive” throughout.

For the molecule `CCOC(=O)CC(C(C)=O)C(C)=O`, the molecule was classed as inactive in assay [1], in assay [5] and in assay [6]. Besides, the Potency entry in assay [2], in assay [3], in assay [4] and in assay [7] was “inactive” throughout.

As to `Cc1ccc(Br)cc1`, the outcome in assay [1], in assay [5] and in assay [6] was inactive. The Potency entry in assay [2], in assay [3], in assay [4] and in assay [7] was “inactive” each time.

Consider `CC(C)c1cc(C(C)C)cc(C(C)C)c1`, for which the molecule was called inactive in assay [1], in assay [5] and in assay [6]. For the same molecule, the Potency entry in assay [2], in assay [3], in assay [4] and in assay [7] was “inactive” throughout.

In the case of `CC(=O)Nc1ccc(S(=O)(=O)Nc2cc(C)on2)cc1`, the molecule was called inactive in assay [1], in assay [5] and in assay [6]. In addition, the Potency result in assay [2], in assay [3], in assay [4] and in assay [7] was “inactive” in each case.

For `CC1(C)S[C@@H]2[C@H](NC(=O)Cc3ccccc3)C(=O)N2[C@H]1C(=O)O` (tested in a mixture with another compound), the molecule was called inactive in assay [1], in assay [5] and in assay [6]. For the same molecule, the Potency entry in assay [2], in assay [3], in assay [4] and in assay [7] was “inactive” in each case.

As for `O=C(CCBr)N1CCN(C(=O)CCBr)CC1`, the result in assay [1], in assay [5] and in assay [6] was inactive. Further, the Potency entry in assay [2], in assay [3], in assay [4] and in assay [7] was “inactive” each time.

For the molecule `CC/C=C/CCCCCCCCCCOC(C)=O`, the result in assay [1], in assay [5] and in assay [6] was inactive. Moreover, the Potency entry in assay [2], in assay [4] and in assay [7] was “inactive” in each case. Moreover, the Potency in assay [3] is 43.3 µM (active).

Regarding `NCC1CCC(C(=O)Oc2ccc(CCC(=O)O)cc2)CC1` (stereo unspecified), the call in assay [1], in assay [5] and in assay [6] was inactive. For the same molecule, the Potency result in assay [2], in assay [3], in assay [4] and in assay [7] was “inactive” in each case.

As for `CC(C)(Sc1cc(C(C)(C)C)c(O)c(C(C)(C)C)c1)Sc1cc(C(C)(C)C)c(O)c(C(C)(C)C)c1`, the result in assay [1], in assay [5] and in assay [6] was inactive. Also, the Potency entry in assay [2], in assay [3], in assay [4] and in assay [7] was “inactive” each time.

In the case of `C=CC(=O)CC`, the result in assay [1], in assay [5] and in assay [6] was inactive. Also, the Potency entry in assay [2], in assay [3], in assay [4] and in assay [7] was “inactive” throughout.

Regarding `Cc1nnc(C(=O)NC(C)(C)c2nc(C(=O)NCc3ccc(F)cc3)c(O)c(=O)n2C)o1`, the call in assay [1], in assay [5] and in assay [6] was inactive. Moreover, the Potency result in assay [2], in assay [3], in assay [4] and in assay [7] was “inactive” each time.

As to `CCCCC(CC)COC(=O)CC#N` (stereo unspecified), the outcome in assay [1], in assay [5] and in assay [6] was inactive. The Potency result in assay [2], in assay [3], in assay [4] and in assay [7] was “inactive” each time.

For `COC(=O)c1ccccc1Cl`, the call in assay [1], in assay [5] and in assay [6] was inactive. The Potency result in assay [2], in assay [3], in assay [4] and in assay [7] was “inactive” each time.

In the case of `O=Cc1ccc(C(=O)O)cc1`, the molecule was classed as inactive in assay [1], in assay [5] and in assay [6]. The Potency entry in assay [2], in assay [3], in assay [4] and in assay [7] was “inactive” in each case.

Consider `O=CN1CCCCC1`, for which the molecule was classed as inactive in assay [1], in assay [5] and in assay [6]. In addition, the Potency entry in assay [2], in assay [3], in assay [4] and in assay [7] was “inactive” in each case.

`O=C(O)Cc1c(Cl)ccc(Cl)c1Cl`: the molecule was called inactive in assay [1], in assay [5] and in assay [6]. In addition, the Potency result in assay [2], in assay [3], in assay [4] and in assay [7] was “inactive” in each case.

For `CCCCCCCCCCCCCC(=O)OCC`, the molecule was classed as inactive in assay [1], in assay [5] and in assay [6]. The Potency result in assay [2], in assay [3], in assay [4] and in assay [7] was “inactive” each time.

In the case of `N#CC1(N)CCCCC1`, the molecule was called inactive in assay [1], in assay [5] and in assay [6]. Also, the Potency entry in assay [2], in assay [3], in assay [4] and in assay [7] was “inactive” each time.

Turning to `c1cc2ccc3ccc4ccc5cccc6c(c1)c2c3c4c56`, the viability change, negative = cytotoxic is -5.31% [at 3.15 µM] in assay [1] and 14.1% [at 3.79 µM] in assay [6]. Further, the activity change, negative = cytotoxicity in assay [2] was -1.12% [at 3.82 µM]; in assay [4], 5.01% [at 3.83 µM]; in assay [5], 1.8% [at 3.15 µM]. The activity, negative = cytotoxicity in assay [3] is 5.02% [at 3.82 µM]. In assay [7], the activity change, negative = cytotoxic is 20.6% [at 3.79 µM].

Consider `CCCCN1C(=O)c2ccccc2C1=O`, for which the call in assay [1] and in assay [5] was inactive. In addition, the Potency entry in assay [2], in assay [3], in assay [4] and in assay [7] was “inactive” throughout.

With `CN(C)CCCN(C)C`, the viability change, negative = cytotoxic in assay [1] is 3.46% [at 7.04 µM]; in assay [6], 5.47% [at 8.47 µM]. Further, the values for the activity change, negative = cytotoxicity in assay [2], in assay [4] and in assay [5] were -5.84% [at 8.52 µM], 3.34% [at 8.55 µM] and 3.01% [at 7.04 µM], respectively. In addition, the activity, negative = cytotoxicity in assay [3] is -13% [at 8.53 µM]. For the same molecule, in assay [7], the activity change, negative = cytotoxic was 20.5% [at 8.44 µM].

On to `CC[N+](C)(CC)CC`, for which the molecule was called inactive in assay [1] and in assay [5]. Further, the Potency result in assay [2], in assay [3], in assay [4] and in assay [7] was “inactive” in each case.

In the case of `CC(C)(C)C(=O)NCCCC(=O)O`, the molecule was called inactive in assay [1], in assay [5] and in assay [6]. The Potency entry in assay [2], in assay [3], in assay [4] and in assay [7] was “inactive” each time.

As for `CCCCOCCCC`, the call in assay [1], in assay [5] and in assay [6] was inactive. Further, the Potency result in assay [2], in assay [3], in assay [4] and in assay [7] was “inactive” throughout.

In the case of `CCCCc1ccc(Cl)cc1`, the molecule was classed as inactive in assay [1], in assay [5] and in assay [6]. For the same molecule, the Potency result in assay [2], in assay [3], in assay [4] and in assay [7] was “inactive” throughout.

`CCCCCC(CC)OC(=O)CCCOc1ccc(Cl)cc1Cl` (stereo unspecified): the molecule was classed as inactive in assay [1] and in assay [5]. The Potency result in assay [2], in assay [3], in assay [4] and in assay [7] was “inactive” throughout.

For the molecule `CC(C)(C)C(=O)CCc1ccc(Cl)cc1`, the molecule was called inactive in assay [1] and in assay [5]. Also, the Potency result in assay [2], in assay [3], in assay [4] and in assay [7] was “inactive” each time.
